Screens from PubChem BioAssay.
A selection: hits, their analogues and other compounds. The true share with any hit is near 4%.
HSV replic up: HSV replication enhancement; HSV replication augmentation in cells, fold increase; maximum fold increase; 0.005% of 220,000 active; in the data active = maximum fold increase above about 1.5; inconclusive = no clear call, values can overlap the other calls; tested in PC3 cells
Cl transport mod: modulators of human KCC2 chloride dependent transport; Q9H2X9; KCC2 cells, thallium flux FluoZin-2 fluorescence; B-score of Tl+ flux slope (higher = more flux/activation; lower = inhibition) at 10 µM; 2.2% of 190,000 active;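 active = thallium flux slope and its plate-corrected score both differing from the plate sample mean at a set confidence after two filtering rounds, in either direction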;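 also: slope of fluorescence scaled to starting intensity during 10 to 20 s after thallium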
Arbovirus inh: blocks arbovirus infection; arbovirus infection cell-based antiviral screen; inhibition, % at 10 µM; 0.37% of 200,000 active; in the data active = inhibition above about 30%
ROMK mod: modulates human ROMK potassium channel activity. Tet-inducible ROMK, thallium flux fluorescence; actives lie on both sides. B-score at 10 µM. 2% of 130,000 active. AID 1918;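 active = signal ratio slope over the read window, or its plate-corrected B-score, at least 3 SD from the plate mean, either direction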;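 also: B-score of the F/F0 ratio slope over 7 to 12 s after thallium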
Target sequence (P48048 whole entry, looked up): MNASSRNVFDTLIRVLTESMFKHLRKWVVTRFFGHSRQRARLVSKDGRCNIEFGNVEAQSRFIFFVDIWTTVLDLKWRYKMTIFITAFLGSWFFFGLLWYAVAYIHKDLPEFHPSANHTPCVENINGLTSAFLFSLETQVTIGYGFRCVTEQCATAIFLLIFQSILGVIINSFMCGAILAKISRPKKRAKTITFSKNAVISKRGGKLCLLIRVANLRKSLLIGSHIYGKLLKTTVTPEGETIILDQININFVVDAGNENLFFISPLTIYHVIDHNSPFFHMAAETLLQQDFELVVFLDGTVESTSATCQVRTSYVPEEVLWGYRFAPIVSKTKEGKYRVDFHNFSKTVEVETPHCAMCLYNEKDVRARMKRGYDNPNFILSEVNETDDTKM
Measles CPE: protection of cells from measles virus; Measles virus-infected cells, CPE protection, absorbance; protection (pct of control), % at 4 µM; 1.5% of 140,000 active; AID 841; in the data active = protection mostly above about 24%, no sharp cut-off; inactive = mostly below about 26%
The depositor's hits bear a star; i = inactive; ? = inconclusive; · = not tested or not shown.

SMILES | HSV replic up | Cl transport mod | Arbovirus inh | ROMK mod | Measles CPE
CN(C)CCCN(C(=O)c1cccs1)c1nc(-c2ccccc2)cs1 | i | 0.21 | -17 | -2.8 | 40*
CC(C)C(=O)Nc1cc(S(=O)(=O)Nc2ccc(Cl)cc2)ccc1Cl | i | 0.8 | 2 | · | 45*
O=C(NC1CCCC1)C(c1ccccn1)N(C(=O)c1csnn1)C1CC1 (centres undefined) | i | 0.41 | 6 | 0.1 | 86*
Cc1ccc(OCC(=O)NCc2cccs2)c([N+](=O)[O-])n1 | i | 0.16 | 3 | -0.077 | ·
COc1ccccc1N1C(=O)C2C(c3ccccc3F)NN(C(=O)c3ccc(C)cc3)C2C1=O (centres undefined) | · | 0.12 | -1 | -0.4 | 51*
CC1(C)c2[nH]c3ccccc3c2C[C@@H]2C(=O)N(c3ccc(F)cc3F)C(=O)N21 | i | · | · | · | ·
COc1ccccc1NC(=O)CCn1c(=O)sc2ccccc21 | i | 1.3 | -6 | · | 51*
O=C(O)c1oc2ccccc2c1-n1cccc1 | i | -1.3 | 9 | 0.93 | 27*
COCc1cc(=O)[nH]c(-c2ccccc2OC(F)(F)F)n1 | i | 0.27 | · | · | ·
Cc1sc2nc(C(C)C)nc(SCC(=O)NCc3ccco3)c2c1C | i | 33* | -9 | · | 9
O=S1(=O)NC(=NCCc2ccccn2)c2ccccc21 | i | 0.51 | 8 | 0.076 | ·
CC(C)CC(=O)Nc1ccccc1-c1nnn(CC(=O)N2CCc3ccccc3C2)n1 | i | -3.8* | -6 | · | 11
CCOC(=O)Cn1nc(C)cc1NC(=O)c1cccnc1 | i | 0.078 | 0 | -1.4 | ·
O=C(CSc1nc2ccccc2[nH]1)N=Nc1c(O)[nH]c2ccccc12 | i | 0.15 | -18 | -0.35 | 10
CCC1Oc2ccc(C)cc2N(CC(=O)N(Cc2cccnc2)Cc2ccc(C)o2)C1=O (centres undefined) | i | -0.6 | 1 | · | 7
CCCC1C2C(=O)N(c3cccc(C)c3)C(=O)C2ON1c1ccccc1 (centres undefined) | i | -0.0014 | · | · | ·
CCCn1c(=S)[nH]c2cc(C(=O)N3CCc4ccccc43)ccc2c1=O | i | 0.39 | 6 | · | 12
Cc1cccc(/C=N/NC(=O)C2CCCNC2=O)c1 (centres undefined) | i | · | 5 | 0.63 | 9
CNC(=S)N/N=C/c1c(C(=O)OC)cnn1-c1ccc(F)cc1F | i | 2.2 | · | -0.024 | ·
COc1ccc(/C=C2\N=C(c3ccccc3Cl)NC2=O)cc1 | i | 1.1 | · | 2.2 | ·
COc1ccc(Sc2nc(-c3ccccn3)ncc2OC)cc1 | i | -0.42 | -18 | -0.083 | ·
CCOC(=O)N1CCN(c2ncnc3c2[nH]c2ccc(F)cc23)CC1 | i | 0.74 | 10 | · | 5
CCn1cnc2cc(NCc3ccc(OC)cc3)ccc21 | i | · | 6 | · | 6
CN(C(=O)CO/N=C/c1ccc(Cl)cc1)c1ccccc1 | i | 0.63 | -3 | -0.049 | ·
Cc1cc(NC(=O)CCN2C(=O)/C(=C\c3ccccc3)SC2=S)no1 | i | -0.58 | · | · | ·
SMILES | HSV replic up | Cl transport mod | Arbovirus inh | ROMK mod | Measles CPE
CCOC(=O)C1C(c2cc(OC)c(O)c(OC)c2)NC(=S)NC1(O)C(F)(F)F (centres undefined) | i | -0.73 | 5 | -0.57 | 36*
COc1ccccc1N1CCN(CC(O)COCCOc2ccc(Br)cc2)CC1 (centres undefined) | i | -0.013 | -30 | · | 24
COC(=O)[C@H](Cc1ccccc1)NC(=O)O[C@@H]1C(=O)c2cc(OC)ccc2O[C@H]1c1ccc(OC)c(Br)c1 | · | 0.056 | 32* | 0.0097 | 5
CCOCCCNC(=S)NCCNc1nc2ccc(C)cc2cc1C#N | i | 0.023 | 1 | · | 55*
CC1=C(C)CC(C(=O)c2ccccc2)C(C(=O)O)C1 (centres undefined) | i | 0.57 | -2 | · | 48*
Fc1ccccc1COc1ccc(Br)cc1CNCc1cccnc1 | i | -1.3 | 6 | 0.045 | ·
Cc1cccc(NC(=S)NNC(=O)c2ccc(O)cc2O)c1C | i | 0.2 | 8 | 0.73 | ·
CCOc1ccc(C(=O)Nc2cc(NC(=O)c3ccc(OCC)c(Cl)c3)cc(C(=O)O)c2)cc1Cl | i | -0.27 | 88* | 2.1 | ·
O=C(O)COc1ccc(NC(=O)c2cccs2)cc1 | i | 1.3 | 2 | 0.85 | 48*
COc1ccccc1C(=O)Nc1nnc(-c2ccc(Cl)cc2)o1 | i | 1.4 | -7 | · | ·
